Experimental data from PubChem BioAssay AID1259415 (National Center for Advancing Translational Sciences (NCATS), 2018).
Several values for one entry are separate records, joined by “and”; a condition that tells them apart may be missing. Equal values may be shown once. The campaign covered roughly 410,000 compounds. About 18,000 (4.4%) were called active. Not shown: some 7% with an inconclusive outcome. Shown is part of a subset that was picked to be rich in actives. Values without a mark were called inactive. No stated cut-off is given here; in the data, active means activity change below about -60%; inconclusive means no clear call, values can overlap the other calls; inactive means above about -39%.

Assay: qHTS Assay for inhibitors of the human cytomegalovirus (HCMV)
Conditions: HFF cells, HCMV-luciferase reporter, 72 h; at 57.5 µM; hits give low values
Summary of the method: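 Inhibition of viral replication was scored as loss of reporter luminescence in HFFs infected with HCMV-luciferase (MOI 1 PFU/cell) for 72 h; compounds tested at 2 doses, normalized to buffer and Salinomycin controls.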
On the % scale 0 is the no-effect control and ±100 the full control effect.

SMILES	activity change, negative = inhibition
CCN(CC)S(=O)(=O)c1cccc(NC(=O)c2ccc(S(=O)(=O)N3CCCC3)cc2)c1	-65.5% (active)
COC(=O)c1c(-c2ccsc2)oc2ccc(-c3cc(OC)c(OC)c(OC)c3)cc12	8.37%
COc1cc(-c2nnn(CC(=O)NCc3ccccc3)n2)cc(OC)c1OC	5.2% and 12.4%
COc1ccc(CCNC(=O)Cn2c(=O)cc(C(F)(F)F)c3c(C)nn(C)c32)c(OC)c1	21.9%
CCc1ccccc1NC(=O)Cn1c(=O)n(CC2CCC(C(=O)NCCc3ccccc3)CC2)c(=O)c2ccccc21 (stereo unspecified)	17.8%
Cn1ccc(=Nc2ccc(NC(=O)c3ccc(N=c4ccn(C)c5ccc([N+](=O)[O-])cc45)cc3)cc2)cc1	-96.1% (active)
CCCn1c(=N)c(C(=O)NCc2ccccc2)cc2c(=O)n3cccc(C)c3nc21	-7.61%
CCN(CC)S(=O)(=O)c1ccc(C)c(NC(=O)COc2ccc(Br)cc2Cl)c1	24.1%
CC(C)Oc1ccc(S(=O)(=O)N2CCOCC2)cc1NC(=O)C1CCCC1	36.7%
Nc1nc(Nc2ccccc2F)nc(NC2CCCCC2)c1[N+](=O)[O-]	-66% (active)
O=C(OCCOc1ccccc1F)c1cc(S(=O)(=O)N2CCOCC2)ccc1F	-18%
COc1ccc2cc(-c3nc(Cl)c4c5c(sc4n3)CC(C)CC5)c(=O)oc2c1 (stereo unspecified)	-12.7%
COc1ccc(CNC(=O)Cc2coc3ccc(C(C)C)cc23)cc1	-6.28%
O=C1NC(=O)C2C1C(c1ccc([N+](=O)[O-])cc1)=NN2Cc1ccccc1 (stereo unspecified)	-71.6% (active)
C=Cn1cc[n+](CC(=O)c2ccc(OC)c(OC)c2)c1	-10.4%
CC(=O)NC(c1ccccc1)c1nc(-c2cccc(C(C)C)c2)cs1 (stereo unspecified)	-66.8% (active)
O=C(NNC(=O)c1ccco1)Nc1ccccc1	-62% (active)
CCCS(=O)(=O)c1ncc(Cl)c(C(=O)Nc2scc(-c3ccccc3)c2C(=O)OCC)n1	-98.8% (active)
Clc1cccc(Cl)c1Cl	-15.9%

SMILES	activity change, negative = inhibition
CC(=O)CC[C@@H](C)O[C@@H]1OC(C)[C@H](O)CC1O (stereo partly specified)	-66.6% (active)
COC(=O)C1(O)CC(C(C)C)=NN1C(=O)c1ccc(Cl)cc1 (stereo unspecified)	27.1%
Cc1ccoc1C(=O)Nc1cccc(Oc2ccccc2)c1	16.8%
Cc1cc(NC(=O)c2ccc(-c3ccc(Cl)cc3)o2)cc(-c2nc3ncccc3o2)c1O	5.53%
CC1CN(C(=O)N2CCC(C(=O)NCc3ccco3)CC2)c2cc(Cl)ccc2O1 (stereo unspecified)	-3.73%
Cc1ccc(-c2nc(Cn3c(=O)cc(-c4ccccc4)c4c(C)nn(C)c43)c(C)o2)cc1	-9.59%
COc1ccc(NC(=O)CSc2nnc(-c3nnn(-c4ccc(F)cc4)c3C)o2)cc1	10.5%
Cc1oc2ncn(CC(C)C)c(=O)c2c1C(=O)N1CCN(c2ccccc2F)CC1	14.5%
O=C(Oc1cccc(C(=S)N2CCOCC2)c1)c1cccc(Cl)c1	-4.94%
O=C(COC(=O)CCc1nc2ccccc2c(=O)[nH]1)Nc1ccc(N2CCOCC2)cc1	-20.5%
O=[N+]([O-])c1ccc(N/N=C2/CCCCC2c2ccccn2)c([N+](=O)[O-])c1 (stereo unspecified)	4.73%
COc1ccccc1N1CCN(CCCNC(=O)c2cnn(-c3ccccc3Cl)c2C2CCN(C(=O)OC(C)(C)C)CC2)CC1	-12.2%
COc1ccc(-c2noc(CSc3nc4ccc(C)cc4[nH]3)n2)cc1	-38.7%
Cc1ccsc1/C=N/NC(=O)Cc1cc(=O)[nH][nH]1	80.6%
COc1ccc(C(=O)COC(=O)c2c(C)noc2C)cc1Cl	-19.5%
CCOc1ccc(N2C(=O)CSC2=NC#N)cc1	-101% (active)
CCNS(=O)(=O)c1ccc(NC(=O)CSc2nc(-c3ccco3)cc(C(F)(F)F)n2)cc1	19.7%
COc1cc(C2c3cc4c(cc3C(O)C3COC(=O)C23)OCO4)cc(OC)c1OC (stereo unspecified)	-89.9% (active)
CC(=O)c1ccc(N2CCN(C(=O)c3ccc4nc[nH]c4c3)CC2)cc1	-12%

SMILES	activity change, negative = inhibition
Cc1ccccc1CN1CCC(CNC(=O)c2cc3ccc4cccnc4c3[nH]2)CC1	-34.7%
CC(C)c1nc2sc3c(c2c(=O)n1N)CC(C)(C)OC3	-18.9%
Cc1cc(C)c(-c2n[nH]c3c2C(c2ccccc2F)N(CCO)C3=O)c(O)c1 (stereo unspecified)	25.7%
S=C(Nc1ccc2c(c1)OCO2)N1CCCC1	17.6%
COc1cccc(CCNC(=O)c2cccc(NC(=O)C3=C(C)OCCS3)c2)c1	-34.7%
CCOC(=O)c1c(S(=O)(=O)N2CCCC(C(=O)NCc3cccc(C)c3)C2)c(C)n(C)c1C (stereo unspecified)	-0.309%
C#CCN(C[C@@H]1[C@@H](OC(=O)NC2CC2)[C@@H](OC(=O)NC2CC2)Cn2c(=O)ccc(=O)n21)S(=O)(=O)c1ccc(C)cc1	-96.3% (active)
CSc1nc(-c2ccc(F)cc2)nc2c1Cc1c(CO)cnc(C)c1O2	4.76%
O=[N+]([O-])c1cc(S(=O)(=O)Nc2cccc(Cl)c2)ccc1N=Nc1c(O)[nH]c2ccccc12	-78.2% (active)
C[C@]12CC[C@H](O)CC1=CCC1C2CC[C@@]2(C)C1CC[C@@H]2NC(=O)CCC(=O)O (stereo partly specified)	-2.14%
CCC(=O)Nc1ccccc1-c1nc2ccccc2n(CC(=O)Nc2ccc(C)c(C)c2)c1=O	4.84%
CCOc1ccc(CN2CCN(CCCc3ccccc3)C(CCO)C2)cc1 (stereo unspecified)	37.5%
CC(=NCc1ccc2c(c1)OCO2)C1=C(O)c2ccccc2C1=O	14.5%
CCN(CC)S(=O)(=O)c1ccc(NC(=O)c2cccnc2Cl)c(NC(=O)c2cccnc2Cl)c1	-100% (active)
O=c1[nH]c(-c2ccccc2)cn1C1CCN(Cc2ccc(-c3nc4ccc(F)cc4nc3-c3ccccc3)cc2)CC1	54.8%
CC1(C)C(=O)CCC2(C)C1=CCC1C2C(=O)CC2(C)C1CCC2(O)C(=O)CO (stereo unspecified)	-4.43%
CCc1ccccc1NC(=S)N(CCN1CCCCCC1)Cc1ccco1	29.5%
CCOC(=O)c1c(-c2cccc(C)c2)csc1NC(=O)c1c(-c2ccccc2)noc1C	-94% (active)
